Records with an inconclusive call do not appear. Where a call stands in place of a potency, no number is given. A number with no mark means an inactive call. Active and inactive are the calls of the source. Calls come from the whole dose curve; as a rule, active = well fitted curve in the direction sought with a large enough effect; inconclusive = small, poorly fitted or top-dose-only effect, or another doubt; inactive = no such curve, though single readings can be large; an effect the other way counts as inactive or inconclusive.
Key:
[1] = qHTS for Inhibitors of Plasmodium falciparum (DD2) proliferation (AID 504314);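 note: parasite DNA measured by SYBR Green fluorescence after red cell lysis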
In short: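 Infected RBCs, 0.3% parasitemia, 2.5% Hct; compound 72 h, 37C/5% CO2; lyse + SYBR Green I, RT overnight, dark; read ex485/em535; normalize to DMSO and artemisinin 0.29 uM.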

[2] = qHTS for Inhibitors of Plasmodium falciparum (7G8) proliferation (AID 504316); note: nearly all actives have a fitted effect of over 65% in size
In short: (§1)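 Erythrocytes infected with P. falciparum line (0.3% parasitemia, 2.5% hematocrit final) incubated with compounds 72 h at 37 °C, 5% CO2; SYBR Green lysis buffer added, fluorescence read next day. Normalized to 0.29 uM artemisinin and DMSO.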

[3] = qHTS for Inhibitors of Plasmodium falciparum (CP250) proliferation (AID 504320)
In short: as §1

[4] = biological target: Luciferin 4-monooxygenase (Photinus pyralis) (UniProt P08659); assay: Biochemical firefly luciferase enzyme assay for NPC (AID 624030);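 note: purified P. pyralis luciferase at 10 nM with luciferin and ATP substrate; nearly all actives have a fitted effect of over 70% in size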
In short: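 Counter-screen for direct inhibition of the luciferase enzyme by approved-drug library compounds, run at 10 nM enzyme in 50 mM Tris acetate (final). Luminescence was read within 5 min of enzyme-buffer addition and normalized to PTC124 versus DMSO (0%).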

[5] = qHTS profiling for inhibitors of Plasmodium falciparum proliferation (AID 504749); note: nearly all actives have a fitted effect of over 60% in size; note: potency is the fitted concentration of half-maximal effect; conditions: P. falciparum in erythrocytes, SYBR Green DNA, 72 h, at 28.7 µM (top of the series)
In short: (§2)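 P. falciparum-infected erythrocytes (0.3% parasitemia, 2.5% hematocrit final) were exposed to compounds for 72 h at 37 C in 5% CO2, then lysed with SYBR Green buffer overnight at room temperature; parasite DNA fluorescence was normalized to artemisinin and DMSO controls.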

ATS189 = assay: as above; conditions: P. falciparum in erythrocytes, SYBR Green DNA, 72 h; series mostly up to 28.7 µM
In short: as §2

CP185 = assay: as above; conditions: P. falciparum in erythrocytes, SYBR Green DNA, 72 h; series mostly up to 28.7 µM
In short: as §2

CP191 = assay: as above; conditions: P. falciparum in erythrocytes, SYBR Green DNA, 72 h; series mostly up to 28.7 µM
In short: as §2

CP192 = assay: as above; conditions: P. falciparum in erythrocytes, SYBR Green DNA, 72 h; series mostly up to 28.7 µM
In short: as §2

CP238 = assay: as above; conditions: P. falciparum in erythrocytes, SYBR Green DNA, 72 h; series mostly up to 28.7 µM
In short: as §2

CP250 = assay: as above; conditions: P. falciparum in erythrocytes, SYBR Green DNA, 72 h; series mostly up to 28.7 µM
In short: as §2

CP252 = assay: as above; conditions: P. falciparum in erythrocytes, SYBR Green DNA, 72 h; series mostly up to 28.7 µM
In short: as §2

CP256 = assay: as above; conditions: P. falciparum in erythrocytes, SYBR Green DNA, 72 h; series mostly up to 28.7 µM
In short: as §2

CP262 = assay: as above; conditions: P. falciparum in erythrocytes, SYBR Green DNA, 72 h; series mostly up to 28.7 µM
In short: as §2

CP329 = assay: as above; conditions: P. falciparum in erythrocytes, SYBR Green DNA, 72 h; series mostly up to 28.7 µM
In short: as §2

Dd2 = assay: as above; conditions: P. falciparum in erythrocytes, SYBR Green DNA, 72 h; series mostly up to 28.7 µM
In short: as §2

FAB9 = assay: as above; conditions: P. falciparum in erythrocytes, SYBR Green DNA, 72 h; series mostly up to 28.7 µM
In short: as §2

PC49 = assay: as above; conditions: P. falciparum in erythrocytes, SYBR Green DNA, 72 h; series mostly up to 28.7 µM
In short: as §2

TAB109 = assay: as above; conditions: P. falciparum in erythrocytes, SYBR Green DNA, 72 h; series mostly up to 28.7 µM
In short: as §2

Luciferin 4-monooxygenase (Photinus pyralis), sequence (P08659 whole entry, looked up): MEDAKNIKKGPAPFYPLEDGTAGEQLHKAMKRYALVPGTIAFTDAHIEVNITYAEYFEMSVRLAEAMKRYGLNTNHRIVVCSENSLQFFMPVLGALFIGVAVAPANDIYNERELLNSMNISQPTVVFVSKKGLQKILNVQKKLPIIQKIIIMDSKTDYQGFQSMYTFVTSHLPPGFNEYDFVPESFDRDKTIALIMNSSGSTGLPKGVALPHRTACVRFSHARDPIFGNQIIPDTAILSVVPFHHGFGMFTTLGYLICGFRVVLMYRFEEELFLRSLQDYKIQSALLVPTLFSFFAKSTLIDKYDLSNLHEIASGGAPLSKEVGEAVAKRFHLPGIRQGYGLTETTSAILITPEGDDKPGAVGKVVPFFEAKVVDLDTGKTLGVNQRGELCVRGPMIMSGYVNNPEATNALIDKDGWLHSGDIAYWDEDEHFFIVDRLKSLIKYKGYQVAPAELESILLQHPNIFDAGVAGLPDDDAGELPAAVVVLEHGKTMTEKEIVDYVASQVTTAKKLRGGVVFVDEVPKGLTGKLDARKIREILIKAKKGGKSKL

Structure (SMILES) | Potency [1] | Potency [2] | Potency [3] | Potency [4] | activity, negative = inhibition ([5]; parasite line A) | activity, negative = inhibition ([5]; parasite line B) | Potency (ATS189) | Potency (CP185) | Potency (CP191) | Potency (CP192) | Potency (CP238) | Potency (CP250) | Potency (CP252) | Potency (CP256) | Potency (CP262) | Potency (CP329) | Potency (Dd2) | Potency (FAB9) | Potency (PC49) | Potency (TAB109)
COC(=O)C1=C(C(=O)OC)[C@@H]2N(C)c3ccccc3[C@@]23C[C@@H](C(=O)OC)N(S(=O)(=O)c2ccc(C#N)cc2)C3=N1 | inactive | inactive | inactive | – | – | – | – | – | – | – | – | – | – | – | – | – | – | – | – | –
COc1ccc2cc1Oc1cc3c(cc1OC)CC[N+](C)(C)C3Cc1ccc(cc1)Oc1c(OC)c(OC)cc3c1C(C2)[N+](C)(C)CC3 (centres undefined) | – | – | – | inactive | 13.3% | 0.155% | inactive | inactive | inactive | inactive | inactive | inactive | inactive | inactive | inactive | inactive | inactive | inactive | inactive | inactive
Cc1cnc(C(=O)O)cn1 | – | – | – | inactive | 9.61% | 7.1% | inactive | inactive | inactive | inactive | inactive | inactive | inactive | inactive | inactive | inactive | inactive | inactive | inactive | inactive
CCOC(=O)C(CCc1ccccc1)NC(C)C(=O)N1Cc2cc(OC)c(OC)cc2CC1C(=O)O (centres undefined) | – | – | – | inactive | -6.17% | -28.7% | inactive | inactive | inactive | inactive | inactive | inactive | inactive | inactive | inactive | inactive | inactive | inactive | 11.2 µM (active) | inactive
